{"source": "paper PMC4336329", "about": "(PLoS ONE, 2015)", "note": "In all, about 310,000 compounds went through this assay and about 14,000 (4.5%) showed an effect of 50% or more. The effect is printed as a negative number. The list comes from a sample in which strong results are over-represented; it also holds similar structures and randomly drawn compounds.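 Further: peak tail current of the secondary pulse compared with the same well before compound.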"}
{"molecular_target": "human ether-à-go-go-related gene (hERG) potassium channel (human, UniProt Q12809)", "sequence (Q12809 whole entry, looked up)": "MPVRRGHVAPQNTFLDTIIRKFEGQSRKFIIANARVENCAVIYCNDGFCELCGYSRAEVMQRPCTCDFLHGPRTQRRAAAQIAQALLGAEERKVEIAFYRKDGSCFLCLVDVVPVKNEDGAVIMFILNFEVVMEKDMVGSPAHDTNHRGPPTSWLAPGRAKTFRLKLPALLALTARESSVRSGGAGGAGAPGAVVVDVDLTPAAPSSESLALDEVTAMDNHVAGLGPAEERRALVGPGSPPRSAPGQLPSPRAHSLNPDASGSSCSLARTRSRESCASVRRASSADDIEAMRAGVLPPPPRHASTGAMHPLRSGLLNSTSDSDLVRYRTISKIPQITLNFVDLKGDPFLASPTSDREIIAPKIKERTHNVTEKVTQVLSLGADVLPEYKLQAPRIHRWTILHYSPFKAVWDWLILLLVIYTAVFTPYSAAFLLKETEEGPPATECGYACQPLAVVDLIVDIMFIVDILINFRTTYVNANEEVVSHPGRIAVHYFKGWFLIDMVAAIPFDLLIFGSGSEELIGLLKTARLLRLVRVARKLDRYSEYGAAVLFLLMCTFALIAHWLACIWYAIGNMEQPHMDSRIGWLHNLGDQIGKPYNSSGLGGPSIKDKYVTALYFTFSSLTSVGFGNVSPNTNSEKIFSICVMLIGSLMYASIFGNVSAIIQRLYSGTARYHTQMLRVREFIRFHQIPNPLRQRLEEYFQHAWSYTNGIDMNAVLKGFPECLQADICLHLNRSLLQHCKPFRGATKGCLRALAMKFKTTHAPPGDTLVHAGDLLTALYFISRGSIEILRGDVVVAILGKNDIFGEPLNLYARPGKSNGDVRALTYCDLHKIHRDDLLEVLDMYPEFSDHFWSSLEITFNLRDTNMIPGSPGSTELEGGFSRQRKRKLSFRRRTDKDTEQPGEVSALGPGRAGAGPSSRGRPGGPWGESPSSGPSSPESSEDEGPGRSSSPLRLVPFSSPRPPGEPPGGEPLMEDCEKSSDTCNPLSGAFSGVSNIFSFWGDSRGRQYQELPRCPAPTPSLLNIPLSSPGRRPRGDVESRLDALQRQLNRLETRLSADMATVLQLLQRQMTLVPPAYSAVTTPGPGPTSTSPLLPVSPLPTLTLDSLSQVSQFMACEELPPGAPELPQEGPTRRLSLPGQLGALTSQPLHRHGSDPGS", "experiment": "primary screen, population patch clamp on CHO cells stably expressing hERG; higher = less effect of the substance", "units": {"hERG current change (%, negative = inhibition) at 10uM": "%"}}
{"smiles": "CC1CN(Cc2cn(C)nc2-c2ccc(Oc3ccccc3)cc2)CCN1C", "note": "(stereo not drawn)", "hERG current change (%, negative = inhibition) at 10uM": -57.2}
{"smiles": "CC12CCC(C(=O)NCc3ccco3)(OC1=O)C2(C)C", "note": "(stereo not drawn)", "hERG current change (%, negative = inhibition) at 10uM": 2.02}
{"smiles": "O=C(NCCN1CCCCC1)/C(=C/c1ccco1)NC(=O)c1ccccc1", "hERG current change (%, negative = inhibition) at 10uM": -40.6}
{"smiles": "CC(=O)c1ccc(OCCNS(=O)(=O)c2ccc(-n3cnnn3)c(C)c2)cc1", "hERG current change (%, negative = inhibition) at 10uM": -2.88}
{"smiles": "Brc1ccc(-c2noc(-c3ccccn3)n2)o1", "hERG current change (%, negative = inhibition) at 10uM": 2.68}
{"smiles": "N#Cc1ccccc1OCC(=O)OCCCOC(=O)COc1ccccc1C#N", "hERG current change (%, negative = inhibition) at 10uM": 10.1}
{"smiles": "Cc1ccc(S(=O)(=O)N/N=C/c2ccccc2O)cc1", "hERG current change (%, negative = inhibition) at 10uM": 12.9}
{"smiles": "CCOC(=O)c1[nH]c2ccccc2c1N=CN(CC)CC", "hERG current change (%, negative = inhibition) at 10uM": -60.8}
{"smiles": "CCCC[n+]1ccn(C2=C([O-])c3ccccc3C(=O)/C2=N\\S(=O)(=O)c2ccc(Br)cc2)c1", "hERG current change (%, negative = inhibition) at 10uM": -20.7}
{"smiles": "CCCCNC(=S)N/N=C1\\CCCCc2ccccc21", "hERG current change (%, negative = inhibition) at 10uM": -64.4}
{"smiles": "CCN1CCN(c2ccc(S(=O)(=O)N3CCCCC3)cc2NC(=O)COc2cc(C)ccc2Cl)CC1", "hERG current change (%, negative = inhibition) at 10uM": -14.1}
{"smiles": "CCCCNc1ccc(S(N)(=O)=O)cc1[N+](=O)[O-]", "hERG current change (%, negative = inhibition) at 10uM": -0.608}
{"smiles": "CC(=O)Nc1ccc(C(=O)OCc2ccc(F)cc2)cc1", "hERG current change (%, negative = inhibition) at 10uM": -10.9}
{"smiles": "COc1ccc(Nc2ncnc3ccccc23)c(OC)c1.Cl", "hERG current change (%, negative = inhibition) at 10uM": -10.2}
{"smiles": "Cc1ccc(CN2CCN(/N=C/c3ccc(C)s3)CC2)c(C)c1", "hERG current change (%, negative = inhibition) at 10uM": -5.96}
{"smiles": "Cc1cc(C(=O)N2CCCC(N3CCN(c4ccc(F)cc4)CC3)C2)c(C)o1", "note": "(stereo not drawn)", "hERG current change (%, negative = inhibition) at 10uM": -59.1}
{"smiles": "O=c1cc(CSc2ccccc2)nc(-c2ccccc2)[nH]1", "hERG current change (%, negative = inhibition) at 10uM": 6.19}
{"smiles": "O=C1CC2(CCN(C(=O)c3ccc(Br)cc3)CC2)Oc2ccccc21", "hERG current change (%, negative = inhibition) at 10uM": -73.5}
{"smiles": "Cc1cc(Br)cc(C)c1OCCCCN(C)C.O=C(O)C(=O)O", "hERG current change (%, negative = inhibition) at 10uM": -54.4}
{"smiles": "COCCN=c1scc(-c2cccs2)n1/N=C/c1ccc(O)c(O)c1O", "hERG current change (%, negative = inhibition) at 10uM": 6.24}
{"smiles": "O=C(COC(=O)CNS(=O)(=O)c1ccc(F)c(F)c1F)NC1CCCC1", "hERG current change (%, negative = inhibition) at 10uM": 4.16}
{"smiles": "COc1cc(OC)c(NC(=O)c2csc(C)c2)cc1Cl", "hERG current change (%, negative = inhibition) at 10uM": 14.2}
{"smiles": "CC(=O)Nc1c2c(nn1-c1cccc(Cl)c1)CS(=O)(=O)C2", "hERG current change (%, negative = inhibition) at 10uM": -16.8}
{"smiles": "CC1(C)Cc2cccc(OCC(=O)N3CCN(c4cccc(C(F)(F)F)c4)CC3)c2O1", "hERG current change (%, negative = inhibition) at 10uM": 1.57}
{"smiles": "CCc1ccc(-c2cc(C(F)(F)F)n3nc(C(=O)Nc4cnn(Cc5ccccc5C)c4)cc3n2)s1", "hERG current change (%, negative = inhibition) at 10uM": 5.41}
{"smiles": "CCCC[C@@H]1C[C@H]1[C@@H](NC(=O)c1cccs1)c1ccc(Cl)cc1", "hERG current change (%, negative = inhibition) at 10uM": -9.44}
{"smiles": "Cc1cc(C)n(-c2ccc(NC(=O)C3CCCCN3C(=O)c3sccc3C)cc2)n1", "note": "(stereo not drawn)", "hERG current change (%, negative = inhibition) at 10uM": 14.5}
{"smiles": "O=C(NCc1ccc2c(c1)OCO2)c1cc(-c2ccccn2)nc2ccccc12", "hERG current change (%, negative = inhibition) at 10uM": 4.41}
{"smiles": "Cc1cc(C)cc(NC(=O)C(OC(=O)c2cc[n+]([O-])cc2)c2ccccc2)c1", "note": "(stereo not drawn)", "hERG current change (%, negative = inhibition) at 10uM": -74}
{"smiles": "CCCCNC(=O)c1nc2ncc(Br)cn2n1", "hERG current change (%, negative = inhibition) at 10uM": -21}
{"smiles": "COc1cc(OC)c(NC(=O)CN(C)S(=O)(=O)c2ccc3[nH]c(=O)oc3c2)cc1Cl", "hERG current change (%, negative = inhibition) at 10uM": 3.44}
{"smiles": "Cc1c([C@@H]2C[C@H]3CN(Cc4cccc(Cl)c4)C(=O)[C@]34CCCN24)cnn1C", "hERG current change (%, negative = inhibition) at 10uM": -45.5}
{"smiles": "CCOc1ccc(S(=O)(=O)N2CCOCC2)cc1NC(=O)C1CCC1", "hERG current change (%, negative = inhibition) at 10uM": 16.3}
{"smiles": "C/C(=C/c1ccccc1)C(=O)N1CCN(c2ccccc2)CC1", "hERG current change (%, negative = inhibition) at 10uM": -16.2}
{"smiles": "CCOc1ccc2nc(C(=O)N3CCCC(C)C3)sc2c1", "note": "(stereo not drawn)", "hERG current change (%, negative = inhibition) at 10uM": -2.28}
{"smiles": "Cc1[nH][nH]c(=O)c1C(c1cc([N+](=O)[O-])ccc1O)c1c(C)[nH][nH]c1=O", "hERG current change (%, negative = inhibition) at 10uM": -62.5}
{"smiles": "Cc1ccc(NC(=O)c2ccccc2Br)cc1S(=O)(=O)N(C)C", "hERG current change (%, negative = inhibition) at 10uM": -1.84}
{"smiles": "O=C(CCCCCn1c(=S)[nH]c2ccc(N3CCOCC3)cc2c1=O)NCc1ccccc1", "hERG current change (%, negative = inhibition) at 10uM": 12}
{"smiles": "CCOC(=O)C1(CC2CC2)CCN(Cc2cnc(-c3ccc(OC)cc3)nc2)CC1", "hERG current change (%, negative = inhibition) at 10uM": -21.9}
{"smiles": "Cc1cc(C(=O)NC(C)CCc2ccccc2)ccc1[N+](=O)[O-]", "note": "(stereo not drawn)", "hERG current change (%, negative = inhibition) at 10uM": -29.5}
{"smiles": "CCN(CC(=O)Nc1c(F)cccc1F)C(=O)CCC(=O)c1ccc(F)cc1", "hERG current change (%, negative = inhibition) at 10uM": -12.1}
{"smiles": "Cc1ccc(CNC(=O)C2CCC(=O)N(Cc3ccc(Cl)cc3)C2)cc1F", "note": "(stereo not drawn)", "hERG current change (%, negative = inhibition) at 10uM": -63.6}
{"smiles": "CC(C)Cn1c(N)c(C(=O)CSc2ncccn2)c(=O)n(C)c1=O", "hERG current change (%, negative = inhibition) at 10uM": 6.81}
{"smiles": "Cc1ccc(C(=O)N2CCC(C(=O)c3c(C)cc(C)cc3C)CC2)cc1", "hERG current change (%, negative = inhibition) at 10uM": -38.5}
{"smiles": "COc1ccc(C(=O)C2CCCN(Cc3ccc(F)cc3F)C2)cc1F", "note": "(stereo not drawn)", "hERG current change (%, negative = inhibition) at 10uM": -29.8}
{"smiles": "O=C(c1ccccc1OCc1ccccc1Br)N1CCN(c2ncccn2)CC1", "hERG current change (%, negative = inhibition) at 10uM": -37.2}
{"smiles": "O=C(NCc1ccccc1)c1cccc(S(=O)(=O)N2CCCCC2)c1", "hERG current change (%, negative = inhibition) at 10uM": -52.5}
{"smiles": "CC(C)CCN1CCN(Cc2cccc3nonc23)CC1CCO", "note": "(stereo not drawn)", "hERG current change (%, negative = inhibition) at 10uM": -16.7}
{"smiles": "Cc1cc(Br)ccc1NC(=O)c1ccco1", "hERG current change (%, negative = inhibition) at 10uM": 0.934}
{"smiles": "COc1ccc(NC(=O)c2ccc3c(=O)n4c(nc3c2)CCCCC4)cc1", "hERG current change (%, negative = inhibition) at 10uM": -40}
{"smiles": "COc1ccccc1NC(=O)N1CCN(c2ncccn2)CC1", "hERG current change (%, negative = inhibition) at 10uM": 6.96}
{"smiles": "O=C(CN1CCN(c2ccccc2F)CC1)c1ccc2cc[nH]c2c1", "hERG current change (%, negative = inhibition) at 10uM": -82.9}
{"smiles": "O=C(O)c1ccc(CS(=O)(=O)c2c(Cl)cccc2Cl)o1", "hERG current change (%, negative = inhibition) at 10uM": 19}
{"smiles": "CCOC(=O)C1CCN(S(=O)(=O)c2c(C)[nH]c(=O)[nH]c2=O)CC1", "hERG current change (%, negative = inhibition) at 10uM": -0.439}
{"smiles": "CCOc1ccc(C(NC(=O)CC)c2c(O)ccc3ccccc23)cc1", "note": "(stereo not drawn)", "hERG current change (%, negative = inhibition) at 10uM": -7.96}
{"smiles": "N#CCCN1CCN(C(CNS(=O)(=O)c2ccc(Cl)cc2)c2ccccc2)CC1", "note": "(stereo not drawn)", "hERG current change (%, negative = inhibition) at 10uM": -34.2}
{"smiles": "COc1ccc(CN(C)C(=O)c2ccccc2Sc2ccccc2C#N)c(OC)c1", "hERG current change (%, negative = inhibition) at 10uM": 0.887}
